The record followed here is publication PMC3218832.

Some targets named below: RELARELA (p65 homodimer) (Homo sapiens, UniProt Q04206 1-307); p50p50 homodimer (Homo sapiens, UniProt P19838 7-356); RELB subunit;p50 subunit (Homo sapiens;Homo sapiens, UniProt Q01201;P19838 120-401;7-356).
Holding throughout (test): protein binding microarray; high values mean tight binding
Holding throughout (settings): dsDNA, one strand shown

In a further test the target is T1, p52p52 homodimer (Homo sapiens, UniProt Q00653 4-332).
T1 sequence: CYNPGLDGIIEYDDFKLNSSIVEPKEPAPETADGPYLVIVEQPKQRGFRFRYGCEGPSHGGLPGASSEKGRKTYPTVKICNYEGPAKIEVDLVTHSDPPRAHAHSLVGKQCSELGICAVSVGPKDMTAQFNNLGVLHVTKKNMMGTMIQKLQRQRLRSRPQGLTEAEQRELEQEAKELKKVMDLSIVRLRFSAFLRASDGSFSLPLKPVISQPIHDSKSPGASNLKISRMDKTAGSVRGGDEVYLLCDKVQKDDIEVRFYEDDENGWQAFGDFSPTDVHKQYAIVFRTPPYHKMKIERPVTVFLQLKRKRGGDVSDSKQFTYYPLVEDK

Test [1] has as its target RELA (p65) subunit of heterodimer;p50 subunit (Homo sapiens;Homo sapiens, UniProt Q04206;P19838 1-307;7-356).
In test [2] the target is RELA (p65) subunit of heterodimer;p52 subunit (Homo sapiens;Homo sapiens, UniProt Q04206;Q00653 1-307;4-332).
The target in another test is T2, RELB subunit;p52 subunit (Homo sapiens;Homo sapiens, UniProt Q01201;Q00653 120-401;4-332).
T2 sequence 1: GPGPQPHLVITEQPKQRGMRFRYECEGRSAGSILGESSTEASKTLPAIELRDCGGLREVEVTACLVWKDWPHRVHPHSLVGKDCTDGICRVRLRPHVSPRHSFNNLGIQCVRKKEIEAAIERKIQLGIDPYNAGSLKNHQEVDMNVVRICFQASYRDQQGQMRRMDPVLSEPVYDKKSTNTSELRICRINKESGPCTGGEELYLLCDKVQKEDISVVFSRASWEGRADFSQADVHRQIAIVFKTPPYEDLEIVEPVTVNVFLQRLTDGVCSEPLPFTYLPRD
T2 sequence 2: T1 sequence

For test [3], the target named is C-Rel subunit;p50 subunit (Homo sapiens;Homo sapiens, UniProt Q04864;P19838 1-285;7-356).
Test [4] deals with T3, C-Rel subunit;p52 subunit (Homo sapiens;Homo sapiens, UniProt Q04864;Q00653 1-285;4-332).
T3 sequence 1: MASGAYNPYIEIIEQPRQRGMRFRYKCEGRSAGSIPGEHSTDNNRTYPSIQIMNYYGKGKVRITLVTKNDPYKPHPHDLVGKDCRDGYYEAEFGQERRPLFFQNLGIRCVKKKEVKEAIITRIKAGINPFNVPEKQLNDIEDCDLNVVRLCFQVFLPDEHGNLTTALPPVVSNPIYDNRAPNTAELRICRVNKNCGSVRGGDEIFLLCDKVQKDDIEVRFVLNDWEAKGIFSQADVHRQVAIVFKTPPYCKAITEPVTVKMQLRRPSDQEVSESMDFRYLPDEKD
T3 sequence 2: T1 sequence

Chain of p50p50 homodimer (P19838 7-356): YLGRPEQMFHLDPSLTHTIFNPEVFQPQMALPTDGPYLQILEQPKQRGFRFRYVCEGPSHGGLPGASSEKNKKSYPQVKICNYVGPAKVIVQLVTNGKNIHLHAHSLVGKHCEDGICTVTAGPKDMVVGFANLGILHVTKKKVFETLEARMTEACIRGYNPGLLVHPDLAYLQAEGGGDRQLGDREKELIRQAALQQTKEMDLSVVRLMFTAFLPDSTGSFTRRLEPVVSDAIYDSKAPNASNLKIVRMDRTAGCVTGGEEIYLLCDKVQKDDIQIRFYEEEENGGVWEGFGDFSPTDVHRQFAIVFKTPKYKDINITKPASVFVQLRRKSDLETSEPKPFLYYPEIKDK
Chain of RELA (p65) subunit of heterodimer;p50 subunit (Q04206 1-307, chain 1 of 2): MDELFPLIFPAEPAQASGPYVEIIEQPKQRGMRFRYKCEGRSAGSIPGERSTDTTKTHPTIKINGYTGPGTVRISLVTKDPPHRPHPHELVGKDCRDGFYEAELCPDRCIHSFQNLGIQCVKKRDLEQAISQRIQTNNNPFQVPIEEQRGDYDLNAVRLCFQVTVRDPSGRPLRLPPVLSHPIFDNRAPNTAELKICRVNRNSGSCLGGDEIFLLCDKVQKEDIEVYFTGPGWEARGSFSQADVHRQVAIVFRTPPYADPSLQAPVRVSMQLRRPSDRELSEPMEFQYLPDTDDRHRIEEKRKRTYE
Chain of RELA (p65) subunit of heterodimer;p50 subunit (P19838 7-356, chain 2 of 2): as the sequence (P19838 7-356) above
Chain of RELARELA (p65 homodimer) (Q04206 1-307): as the sequence (Q04206 1-307, chain 1 of 2) above

With GGATGTCCCCC, the binding signal was 0.799 z-score with RELARELA (p65 homodimer); 1.11 z-score with p50p50 homodimer; 1.17 z-score in the test with p52p52 homodimer; 1.69 z-score in test [1]; 1.37 z-score in [2]; 1.27 z-score with RELB subunit;p50 subunit. For the same sequence, the binding signal with RELB subunit;p52 subunit turned out to be 1.47 z-score; in test [3] it was 1.1 z-score; in test [4], 1.45 z-score.

With AGAGTAGCCCT, the binding signal with RELARELA (p65 homodimer) was -0.721 z-score; with p50p50 homodimer it was -1.16 z-score; in the test with p52p52 homodimer, -0.729 z-score; in test [1] it was -0.963 z-score; in [2] it was -0.869 z-score; in the test with RELB subunit;p50 subunit, -0.78 z-score. The binding signal with RELB subunit;p52 subunit was -0.814 z-score; in test [3], -1.22 z-score; in test [4], -0.688 z-score.

As for AAAAATCCCCT, the binding signal was determined as 2.27 z-score in the test with RELARELA (p65 homodimer); 1.6 z-score with p50p50 homodimer; 3.18 z-score with p52p52 homodimer; 2.55 z-score in test [1]; 2.84 z-score in test [2]; 3.22 z-score in the test with RELB subunit;p50 subunit. The results for the binding signal (with RELB subunit;p52 subunit; in test [3]; in test [4]) were 2.88 z-score, 2.19 z-score and 3.19 z-score, respectively.

With CAGAAGATCCT, the binding signal is -1.03 z-score with RELARELA (p65 homodimer); -2.16 z-score with p50p50 homodimer; -0.765 z-score with p52p52 homodimer; -1.33 z-score in [1]; -1.13 z-score in test [2]; -1.3 z-score in the test with RELB subunit;p50 subunit. Further, the binding signal is -1.12 z-score with RELB subunit;p52 subunit, -1.5 z-score in test [3] and -1.07 z-score in test [4].

CGATTGACCCC: the binding signal with RELARELA (p65 homodimer) is -0.827 z-score; with p50p50 homodimer, -0.753 z-score; with p52p52 homodimer it was -0.367 z-score; in test [1] it was -0.579 z-score; in test [2], -0.288 z-score; in the test with RELB subunit;p50 subunit, -0.398 z-score. The binding signal with RELB subunit;p52 subunit was -0.411 z-score; in test [3], -0.541 z-score; in test [4], -0.184 z-score.

As for CAGAGCACCCT, the binding signal with RELARELA (p65 homodimer) is -0.924 z-score; with p50p50 homodimer, -0.392 z-score; in the test with p52p52 homodimer, -0.306 z-score; in test [1] it was -0.624 z-score; in [2], -0.75 z-score; in the test with RELB subunit;p50 subunit, -0.474 z-score. The binding signal with RELB subunit;p52 subunit was -0.444 z-score; in test [3], -1.15 z-score; in test [4], -0.736 z-score.

Take GGGGGGCCCCT: the binding signal came to 0.434 z-score with RELARELA (p65 homodimer); 0.995 z-score with p50p50 homodimer; 1.67 z-score in the test with p52p52 homodimer; 1.67 z-score in test [1]; 1.86 z-score in [2]; 1.23 z-score with RELB subunit;p50 subunit. Besides, the binding signal turned out to be 1.45 z-score with RELB subunit;p52 subunit, 1.22 z-score in test [3] and 1.71 z-score in test [4].

For CAATGTGTCCT, the binding signal with RELARELA (p65 homodimer) was 0.249 z-score; with p50p50 homodimer it was -1.04 z-score; with p52p52 homodimer, -0.284 z-score; in [1], -0.926 z-score; in [2], -0.828 z-score; with RELB subunit;p50 subunit it was -0.731 z-score. Also, the binding signal was -0.475 z-score in the test with RELB subunit;p52 subunit, -0.887 z-score in test [3] and -0.764 z-score in test [4].

CGATGGATCCT: the binding signal was -0.596 z-score with RELARELA (p65 homodimer); -1.5 z-score in the test with p50p50 homodimer; -0.616 z-score in the test with p52p52 homodimer; -1.04 z-score in [1]; -1 z-score in [2]; -1.33 z-score with RELB subunit;p50 subunit. The results for the binding signal (in the test with RELB subunit;p52 subunit; in test [3]; in test [4]) were -1.12 z-score, -1.59 z-score and -1.01 z-score, respectively.

For the sequence AAAGGCCTCCC, the binding signal with RELARELA (p65 homodimer) was -1.18 z-score; with p50p50 homodimer, -0.959 z-score; with p52p52 homodimer, -0.552 z-score; in test [1] it was -0.794 z-score; in [2], -0.782 z-score; with RELB subunit;p50 subunit it was -0.857 z-score. The values for the binding signal (in the test with RELB subunit;p52 subunit; in test [3]; in [4]) were -0.868 z-score, -1.17 z-score and -0.735 z-score, respectively.

Turning to GGGAAAGCCCC, the binding signal in the test with RELARELA (p65 homodimer) stood at 3.52 z-score; with p50p50 homodimer, 1.48 z-score; with p52p52 homodimer, 3.39 z-score; in test [1], 3.02 z-score; in test [2], 3.27 z-score; in the test with RELB subunit;p50 subunit, 3.3 z-score. For the same sequence, the binding signal with RELB subunit;p52 subunit was determined as 2.95 z-score; in [3], 2.45 z-score; in test [4] it was 3.53 z-score.

AAATGAGTCCT: the binding signal with RELARELA (p65 homodimer) is -0.142 z-score; in the test with p50p50 homodimer, -1.04 z-score; with p52p52 homodimer, -0.602 z-score; in test [1], -0.991 z-score; in [2], -0.866 z-score; in the test with RELB subunit;p50 subunit, -0.889 z-score. The binding signal was -0.596 z-score with RELB subunit;p52 subunit, -1.08 z-score in test [3] and -0.769 z-score in [4].

Take GGAAATCCCCT: the binding signal in the test with RELARELA (p65 homodimer) came out at 3.63 z-score; with p50p50 homodimer it was 1.5 z-score; in the test with p52p52 homodimer, 3.23 z-score; in [1], 3.21 z-score; in [2], 3.34 z-score; in the test with RELB subunit;p50 subunit, 2.45 z-score. For the same sequence, the binding signal was 3.27 z-score with RELB subunit;p52 subunit, 3.04 z-score in test [3] and 3.88 z-score in test [4].

Consider AGATTACTCCT, for which the binding signal with RELARELA (p65 homodimer) is -0.0935 z-score; with p50p50 homodimer, -1.24 z-score; with p52p52 homodimer it was -0.548 z-score; in test [1], -0.691 z-score; in test [2], -0.875 z-score; with RELB subunit;p50 subunit, -1.01 z-score. The binding signal with RELB subunit;p52 subunit is -0.843 z-score; in [3], -1.01 z-score; in [4], -0.848 z-score.

With GAATTAGTCCT, the binding signal with RELARELA (p65 homodimer) was 0.155 z-score; in the test with p50p50 homodimer, -1.6 z-score; in the test with p52p52 homodimer it was -0.565 z-score; in test [1], -0.821 z-score; in test [2] it was -0.862 z-score; with RELB subunit;p50 subunit, -0.954 z-score. Further, the binding signal in the test with RELB subunit;p52 subunit was -0.767 z-score; in test [3], -0.711 z-score; in test [4] it was -0.848 z-score.
